Screens (PubChem)
In the library only some 31% were active in any assay of this set; here they are far more common.
CYP2C9 activ – human CYP2C9 activators, primary screen, biochemical, luminescence; activation factor at 5 µM; actives 1.4% (n = 96,000); Cytochrome P450 2C9 (Homo sapiens), P11712; recombinant CYP2C9, luciferin-H conversion; stronger effect = higher value; factor 1 = untreated enzyme, 0 = blocked; AID 1024, 2008;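 active means activation factor of 2 or more for CYP2C9 at a 5 µM dose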
Target sequence (P11712 whole entry, looked up): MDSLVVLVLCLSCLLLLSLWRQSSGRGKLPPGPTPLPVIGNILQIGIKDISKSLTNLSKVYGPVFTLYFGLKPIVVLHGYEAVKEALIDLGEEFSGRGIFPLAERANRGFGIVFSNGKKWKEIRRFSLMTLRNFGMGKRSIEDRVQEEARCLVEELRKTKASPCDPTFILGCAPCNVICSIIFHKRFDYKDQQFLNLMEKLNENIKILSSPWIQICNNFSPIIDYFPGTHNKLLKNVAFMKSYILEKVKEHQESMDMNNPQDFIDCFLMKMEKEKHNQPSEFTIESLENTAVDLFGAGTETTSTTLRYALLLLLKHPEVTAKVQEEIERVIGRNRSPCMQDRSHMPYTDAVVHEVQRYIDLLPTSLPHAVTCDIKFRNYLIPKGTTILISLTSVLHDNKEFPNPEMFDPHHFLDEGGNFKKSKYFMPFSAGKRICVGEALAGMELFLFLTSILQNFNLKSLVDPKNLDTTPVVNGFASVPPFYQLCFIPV
CYP2C19 act – human CYP2C19 activators, primary screen, biochemical, luminescence. 96,000 tested, under 10 active. activation factor at 5 µM. Cytochrome P450 2C19 (Homo sapiens), P33261. recombinant CYP2C19, luciferin-H EGE luminescence; stronger effect = higher value; 0 = fully inhibited enzyme, 1 = untreated enzyme;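 active means activation factor of at least 2 at 5 µM in the primary screen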
CYP2C19 inhib – blockers of cytochrome P450 2C19 activity – biochemical, luminescence, ADME assay, primary screen; CYP2C19 Supersomes, luciferin-H EGE luminescence, 30 min; inhibition, % at 5 µM; actives 21% (n = 96,000); P33261;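 active means CYP2C19 inhibition above a set limit at 5 µM in the primary screen, cut at about 50% in these data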
CYP2C9 inh – blockers of cytochrome P450 2C9 activity – biochemical, luminescence, ADME assay, primary screen; P11712; CYP2C9 Supersomes, luciferin-H conversion; inhibition, % at 5 µM; actives 20% (n = 96,000); AID 777, 2007;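 active means blocking of liver enzyme CYP2C9 beyond about 50% at 5 µM, limit read from the data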
PLAP act – PLAP enzyme activators, biochemical, luminescence, HTS. purified PLAP enzyme, luminescent substrate read-out; stronger effect = higher value. AID 696, 2007. actives 1.2% (n = 96,000). activation fold at 20 µM; in the data active means activation fold above about 2
Of the large screens only hits and unclear results are named; the others gave an inactive call.

CCCCCC1CCC(C(=O)NNC(=S)NCC)CC1 (configuration not stated)	none
CC(C)(C)NC(=O)c1cc(F)c(F)cc1Cl	none
CCOC(=O)C1=C(C)OC(N)=C(C#N)C1c1cc(C)sc1C (configuration not stated)	CYP2C19 inhib 92.4
CC(OC(=O)c1cc2sccc2n1C)C(=O)NCc1cccs1 (configuration not stated)	CYP2C9 inh 77.2
COC(=O)c1ccccc1N1C(=O)[C@@H]2C(c3ccc(Br)cc3)=NO[C@@H]2C1=O	CYP2C19 inhib 99.3
O=C(O)CCSc1nc2ccccc2n1CCOc1ccccc1	none
CC(O)C(=O)NCCOCCOCCNC(=O)C(C)O (configuration not stated)	CYP2C19 inhib 65.6
CCOC(=O)C1=C(C)NC2=C(C(=O)CCC2)C1c1ccc(N(C)C)cc1 (configuration not stated)	none
CN(C)C(=O)CSc1nnc([C@H](Cc2c[nH]c3ccccc23)NC(=O)OC(C)(C)C)o1	none
Cc1c(Cl)c([N+](=O)[O-])nn1CC(=O)NC1CCCCC1	none
O=c1c2c3c(sc2nc2n1CCCC2)CCCCC3	CYP2C9 inh 62
CCS(=O)(=O)N1CCN(C(=O)c2ccco2)CC1	none
CC/C(=N\O)c1ccc(O)c(OC)c1	none
CCc1c(C#N)c(SCCC(=O)Nc2ccc(C)cc2)nc2c1C(=O)CC(C)(C)C2	CYP2C19 inhib 96, CYP2C9 inh 95
Cc1ccc(S(=O)(=O)NC(C)C(c2cccs2)N2CCN(c3ccccc3)CC2)cc1 (configuration not stated)	none
COc1ccc(N2CCN(c3nc4ccccc4nc3NS(=O)(=O)c3ccccc3)CC2)cc1	CYP2C19 inhib 53, CYP2C9 inh 98
O=C(CSc1ccc(C(F)(F)F)cc1[N+](=O)[O-])Nc1ccccc1	none
COc1ccc(N(CC(=O)N2CCc3ccccc32)S(=O)(=O)c2c(C)noc2C)cc1	none
CCCC(=O)NCCc1ccc(S(N)(=O)=O)cc1	none
N#C/C(=C/c1ccc(N2CCOCC2)c([N+](=O)[O-])c1)C(N)=O	none
Cc1cc(C)c(C#N)c(N2CCCC2)n1	none
COc1ccc(Br)cc1CNC(=O)CCc1nc(-c2ccccc2F)no1	CYP2C19 inhib 65.4, CYP2C9 inh 56.8
CCN(C(=O)c1ccc(C(C)(C)C)cc1)c1nnc(Cn2nnc3ccccc32)s1	CYP2C9 inh 51.8
Cc1cc(N2CCC(C)CC2)nc2cccc(O)c12	CYP2C9 activ 3
CSc1nsc(SCC(=O)Nc2ccc(Br)cn2)n1	CYP2C19 inhib 73.3
CC(=O)Nc1c(O)n(C)c2ccccc12	none
O=C1c2ccccc2CCC1C(O)c1ccccn1 (configuration not stated)	none
O=C(Nc1ccc2c(c1)OCO2)N1CCN(c2ncc(C(F)(F)F)cc2Cl)CC1	none
CC(C)Cc1cc(C(=O)N2CCN(c3ccc(F)cc3)CC2)no1	CYP2C19 inhib 75.8, CYP2C9 inh 65.0
CC(C(=O)Nc1ccccc1)c1ccc(-c2ccccc2)c(F)c1 (configuration not stated)	none
O=C1CSC(=S)N1Cc1cccnc1	CYP2C19 inhib 53, CYP2C9 inh 76
CCN(c1ccccc1)S(=O)(=O)c1ccc(F)cc1C	CYP2C19 inhib 66.6
CCOC(=O)c1sc2nc(NC(=O)COc3ccccc3)sc2c1C	CYP2C19 inhib 51.3, CYP2C9 inh 86.2
Cc1[nH]c2ccccc2c1C(=O)Cn1c(=O)oc2ccccc21	CYP2C19 inhib 62.3, CYP2C9 inh 57.9
CCOc1ccc(NC(=O)C2CCCN(S(=O)(=O)c3cccc4nsnc34)C2)cc1 (configuration not stated)	none
CC1Cc2ccccc2N1C(=O)COc1nc2ccccc2nc1N1CCOCC1 (configuration not stated)	none
CC(=O)Nc1nonc1NC(=O)CSc1ccccn1	none
O=C(c1cccn2c(=O)c3ccccc3nc12)N1CCN(Cc2ccc3c(c2)OCO3)CC1	CYP2C9 inh 75.3
O=C(COC(=O)c1ccncc1)NCc1ccccc1	CYP2C19 inhib 85, CYP2C9 inh 65
Cc1cc(C)c(-c2noc(C(=O)OC(C)(C)C)c2C(=O)OC(C)(C)C)c(C)c1	none
O=C(Nc1c(F)cccc1F)c1ccc(-n2cncn2)nc1	CYP2C19 inhib 93.0
Cc1nn(-c2ccccc2)c2nc(-c3ccncc3)cc(C(=O)NCc3ccco3)c12	CYP2C19 inhib 91, CYP2C9 inh 94
O=S(=O)(c1cc(F)cc(F)c1)N1CCN(c2ncccn2)CC1	CYP2C19 inhib 71.7
Cc1ccccc1OCCCC(=O)Nc1ccc2c(c1)OCO2	CYP2C19 inhib 63
CC1CN(C2CCCCC2)c2nc3c(c(=O)[nH]c(=O)n3C)n2C1 (configuration not stated)	CYP2C9 inh 55.7
CCOC(=O)CN1C(=O)C(O)(CC(=O)c2ccco2)c2ccccc21 (configuration not stated)	none
COC(=O)[C@@H](NC(=O)NCc1ccco1)C(C)C	none
CN(C)c1ccc(-n2cc3c(=O)n(C)c(=O)n(C)c3c2)cc1	CYP2C9 inh 75.9
C=CCn1c(SCC(=O)c2[nH]c(C)c(C(C)=O)c2C)nnc1-c1ccncc1	CYP2C19 inhib 85.8
CCN(CC)c1ccc(NC(=O)COC(=O)CCC(=O)c2ccc(F)cc2)cc1	none
COCC(=O)Nc1c(C(=O)Nc2cccc(OC)c2)oc2ccccc12	CYP2C9 inh 64
CCCCCn1c(SCCc2ccccc2)nc2c1c(=O)[nH]c(=O)n2C	CYP2C9 inh 61
O=C(CSc1ccc(Cl)cc1)c1ccco1	none
Cc1cccc(NC(=O)C2CCCN(S(=O)(=O)c3c(C)nn(C)c3C)C2)n1 (configuration not stated)	none
C=CCn1c(NCc2ccc3c(c2)OCO3)nc2ccccc21	CYP2C19 inhib 95, CYP2C9 inh 73
CCCCSc1nnc(NC(=O)CCc2ccccc2)s1	CYP2C9 inh 56.4
O=C(Cn1c(C(F)(F)F)nc2ccccc21)c1ccc(Br)cc1	none
